This passage reports Potency and viability results from PubChem BioAssay (NCATS).

Results filed as inconclusive are left out. The source made the active and inactive calls. Calls follow the shape of the dose curve; as a rule, active = well fitted cell-killing curve with a large enough effect; inconclusive = small, poorly fitted or top-dose-only effect, or effect the other way; inactive = no such curve, though single readings can be large or run the other way.
Potency is read from the fitted curve at half-maximal effect.

The experiment is described as follows: Quantitative High-Throughput drug screen in 47 multiple myeloma cell lines against the NCATS MIPE library collection: KMS21BM_JCRB cell viability assay (AID 1918974). The note with it: ATP luminescence, 48 h; viability: at 45.8 µM. The source says: PI: Beverly A. Mock Ph.D.
Laboratory of Cancer Biology and Genetics,
Center for Cancer Research, National Cancer Institute,
National Institute of Health, Bethesda, Maryland
Drug resistance and disease progression are common in multiple myeloma (MM) patients, underscoring the need for new therapeutic combinations. […] We hypothesized that effective combinations would reduce MYC expression and enhance p16 activity. […] These preclinical data identify potentially useful drug combinations for evaluation in drug-resistant MM and reveal potential mechanisms of combined drug sensitivity.
Described herein is the primary MIPE qHTS used to cherrypick compounds. Validated compounds were then further tested for potential synergistic activiy.
[1] Peat TJ, Gaikwad SM, Dubois W, Gyabaah-Kessie N, Zhang S, Gorjifard S, Phyo Z, Andres M, Hughitt VK, Simpson RM, Miller MA, Girvin AT, Taylor A, Williams D, D'Antonio N, Zhang Y, Rajagopalan A, Flietner E, Wilson K, Zhang X, Shinn P, Klumpp-Thomas C, McKnight C, Itkin Z, Chen L, Kazandijian D, Zhang J, Michalowski AM, Simmons JK, Keats J, Thomas CJ, Mock BA. Drug combinations identified by high-throughput screening promote cell cycle transition and upregulate Smad pathways in myeloma. Cancer Lett. 2023 Aug 1;568:216284. doi: 10.1016/j.canlet.2023.216284. Epub 2023 Jun 24. PMID: 37356470; PMCID: PMC10408729.
SEQUENCE No. (e.g., 1, 2, 3, etc.); […] (e.g., Cells, Incubation, Reagent, etc.); VALUE and DESCRIPTION.
1; Cells; 5 uL; white, solid bottom 1536-well Greiner assay plate.
2; Compounds; 23 nL; Kalypsis pin tool (Wako USA) equipped with a 1536-well pin head to transfer to the assay plates.
3; Incubation; 48 hours; 37C incubation.
4; Reagent;5uL; CellTiter Glo (Promega).
5; Detector; 425V; Luminescence; Viewlux PerkinElmer.
NOTES (numbers refer to Sequence numbers above)
1. The cell-based screening methods employed in this study were like those previously published. Briefly, the corresponding myeloma cell lines were screened in 1,536-well plates with 500 cells, 5-uL per well for inhibition of cell viability (assessed by measuring ATP levels with CellTiterGlo).
2. NCATS MIPE 4.0 library of approved and investigational drugs were added using the Kalypsis pin tool. Wells treated with DMSO only for 100% viability and media only wells for 0% viability were used as controls.
3. The assay plates were covered and incubated for 48 hours in a 37C, 5% CO2 incubator with controlled humidity.
4. After 48 hours, CellTilter-GloTM luminescent substrate mix (Promega) reagent was added to the assay plate and plates we incubated for 5 min at room temperature.
5. Signal was measured as median relative luminescence units on a ViewLux (PerkinElmer) multiplate reader.
[1] Heske CM, Davis MI, Baumgart JT, Wilson K, Gormally MV, Chen L, Zhang X, Ceribelli M, Duveau DY, Guha R, Ferrer M, Arnaldez FI, Ji J, Tran HL, Zhang Y, Mendoza A, Helman LJ, Thomas CJ. Matrix Screen Identifies Synergistic Combination of PARP Inhibitors and Nicotinamide Phosphoribosyltransferase (NAMPT) Inhibitors in Ewing Sarcoma. Clin Cancer Res. 2017 Dec 1;23(23):7301-7311. doi: 10.1158/1078-0432.CCR-17-1121. Epub 2017 Sep 12. PMID: 28899971; PMCID: PMC6636827.
For the compound `CCC=CC[C@H]1C(=O)CC[C@@H]1CC(=O)OC`, the Potency result is “inactive”.

With `CNC(=O)[C@H](CC1=CN=C2C=CCC=C12)NC(=O)[C@@H](CC(=O)NO)CC(C)C`, the Potency was 105 nM (active).

As for `C=C1[C@H](n2cnc3c(=O)[nH]c(N)nc32)C[C@H](O)[C@H]1CO`, the Potency is 1320 nM (active).

In the case of `CC(=O)Nc1cccc(-n2c(=O)n(C3CC3)c(=O)c3c(Nc4ccc(I)cc4F)n(C)c(=O)c(C)c32)c1`, the Potency was 33.2 nM (active).

Take `COc1ccc2c(c1)c(C1=C(c3c[nH]c4ccccc34)C(=O)NC1=O)cn2CCCN(C)C`: the Potency is 469 nM (active).

Consider `O=c1[nH]nc(OCCCc2ccc(Cl)cc2)c(NCc2cccnc2)c1Br`, for which the Potency was 4690 nM (active).

As a reminder, the viability is the share of living cells, or the viability signal relative to a control. As for `CN[C@@H](C)[C@H]1[C@H](O)C[C@@]2(C)[C@@H]3CC[C@H]4C(C)(C)[C@@H](NC)CC[C@@]45C[C@@]35CC[C@]12C`, the viability is 62.4% (active).

For `NC(=O)c1ncn([C@@H]2O[C@H](CO)[C@@H](O)[C@@H]2O)n1`, the Potency result was “inactive”.

In the case of `CN(C)CC[C@H](CSc1ccccc1)Nc1ccc(S(=O)(=O)NC(=O)c2ccc(N3CCN(Cc4ccccc4-c4ccc(Cl)cc4)CC3)cc2)cc1[N+](=O)[O-]`, the Potency was 83.3 nM (active).

As to `O=c1cc(-c2ccc(O)c(O)c2)oc2cc(O)cc(O)c12`, the Potency is 2090 nM (active).

In the case of `CCC[C@H](N[C@@H](C)C(=O)N1[C@@H]2CCCC[C@H]2C[C@H]1C(=O)O)C(=O)OCC`, the Potency result was “inactive”.

As for `Cc1nc(NC(=O)N2CCC[C@@H]2C(N)=O)sc1-c1csc(C(C)(C)C)n1`, the Potency is 1050 nM (active).

In the case of `CC1=C(CC(=O)O)c2cc(F)ccc2C1=Cc1ccc(S(C)=O)cc1` (stereo not given), the Potency is 20900 nM (active).

As for `Nc1ncnc2c1ncn2[C@@H]1O[C@H](CO)[C@@H](O)[C@@H]1O`, the Potency was 209 nM (active).

For the compound `COc1cc(N2CCN(C)CC2)ccc1Nc1nc(N)c(C(=O)c2c(Cl)cccc2Cl)s1`, the Potency is 10500 nM (active).

Take `CN1CCN(c2cccc(Nc3nc4c(-c5ccc(S(C)(=O)=O)cc5)cccn4n3)c2)CC1`: the Potency is 3320 nM (active).

On to `OC1CCC(Nc2ncc3nc(Nc4c(F)cc(F)cc4F)n([C@@H]4CCOC4)c3n2)CC1` (stereo not given in full), for which the Potency is 4690 nM (active).

Regarding `Cc1cc(CS(=O)(=O)c2ccccc2)cc(OCc2ccc(CN3CCC[C@H]3CO)cc2)c1`, the Potency is 1180 nM (active).

In the case of `Clc1ccc(COC(Cn2ccnc2)c2ccc(Cl)cc2Cl)c(Cl)c1` (stereo not given), the Potency was 37200 nM (active).

As to `NS(=O)(=O)c1ccc(Nc2nc(OCC3CCCCC3)c3[nH]cnc3n2)cc1`, the Potency was 4180 nM (active).

For `CC1(C)OC2CC3C4CC(F)C5=CC(=O)C=CC5(C)C4C(O)CC3(C)[C@]2(C(=O)CO)O1` (stereo not given in full), the Potency is 8.3 nM (active).

As to `COc1ccc(Cn2ccc3ccc(C(=O)NO)cc32)cc1`, the Potency was 5900 nM (active).

Regarding `CC[C@H](C)C(=O)O[C@H]1C[C@H](O)C=C2C=C[C@H](C)[C@H](CC[C@@H](O)C[C@@H](O)CC(=O)O)[C@H]21`, the Potency entry is “inactive”.

Regarding `CC(C)(C)c1nc(-c2cccc(NS(=O)(=O)c3c(F)cccc3F)c2F)c(-c2ccnc(N)n2)s1`, the Potency was 2350 nM (active).

With `O=C(c1ccc(C=Cc2n[nH]c3ccccc23)cc1)N1CCNCC1`, the Potency was 590 nM (active).

For `N#CC(=C1Nc2ccccc2S1)c1ccnc(OCc2ccc(CN3CCOCC3)cc2)n1`, the Potency was 26.4 nM (active).

As to `CSc1cccc(Nc2ncc3cc(-c4c(Cl)cccc4Cl)c(=O)n(C)c3n2)c1`, the Potency was 20.9 nM (active).

As for `Cc1csc(-c2nnc(Nc3ccc(Oc4ncccc4-c4ccnc(N)n4)cc3)c3ccccc23)c1`, the Potency was 18700 nM (active).

Take `CC(C)n1c(C=C[C@H](O)C[C@H](O)CC(=O)O)c(-c2ccc(F)cc2)c2ccccc21`: the Potency is 29600 nM (active).

Turning to `CCOc1ccccc1N=Nc1c(C)[nH]n(-c2nc(-c3ccccc3)cs2)c1=O`, the Potency result is “inactive”.

Take `OCCn1cc(-c2ccc3c(c2)CCC3=NO)c(-c2ccncc2)n1`: the Potency is 8330 nM (active).

Consider `CC[C@]1(O)C[C@H]2CN(CCC3=c4ccccc4=N[C]3[C@@](C(=O)OC)(c3cc4c(cc3OC)N(C)[C@H]3[C@@](O)(C(N)=O)[C@H](O)[C@]5(CC)C=CCN6CC[C@]43[C@@H]65)C2)C1`, for which the Potency is 93.5 nM (active).

Take `CCC(=O)N1CCN(c2ccc(-n3c(=O)ccc4cnc5ccc(-c6cnc7ccccc7c6)cc5c43)cc2C(F)(F)F)CC1`: the Potency is 37.2 nM (active).

Take `CN(C)CCOc1ccc(-c2nc(-c3ccc4c(c3)CCC4=NO)c(-c3ccncc3)[nH]2)cc1`: the Potency was 7430 nM (active).

With `CNC(=O)c1cc(Oc2ccc(NC(=O)Nc3ccc(Cl)c(C(F)(F)F)c3)c(F)c2)ccn1`, the Potency is 2960 nM (active).

`CCNC(=O)Nc1ccc(Oc2ncnc(N)c2C=NOC)cc1Cl`: the Potency was 2350 nM (active).

As for `CCN1C[C@H](C)n2c(c(O)c3c(=O)n(Cc4ccc(F)c(Cl)c4)nc(C(=O)NC)c32)C1=O`, the Potency result is “inactive”.

For the compound `Cc1cnc(Nc2cccc(CN3CCOCC3)c2)nc1Nc1cccc(S(=O)(=O)NC(C)(C)C)c1`, the Potency is 833 nM (active).

Turning to `CC(C)Oc1cc(Nc2nc(N[C@@H](C)c3ccc(F)cn3)ncc2Cl)[nH]n1`, the Potency was 5260 nM (active).

Regarding `COc1cc2nc(-c3cc(F)ccc3O)nc(N[C@@H]3CNC[C@@H]3C(C)(C)O)c2cc1OC`, the Potency is 935 nM (active).
